# Assay results as given in the supplement of paper PMC8975748.
# Structures can show the parent of a compound that is named as a salt. ± gives the standard deviation of the averaged measurements.
# Columns and labels:
# [1] = tested on: Saccharomyces cerevisiae BY4741 SeMeCo community; assay: mean cell size (pixel area) (pixels); higher = larger cells; conditions: 10 µM; 24 h; SM minimal medium
# Summary of the method: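 A four-plasmid fluorescent Saccharomyces cerevisiae BY4741 community was tested; each plasmid complements one auxotrophy and carries a fluorescent marker. An overnight preculture at OD600 = 1.0 was diluted to OD600 = 0.3, and 70 µl was added to 384-well plates acoustically predosed with drug (final 10 µM) in SM medium for 24 h. Cells were fixed with paraformaldehyde and imaged by automated confocal microscopy, with analysis in Harmony. Mean cell pixel area per well is averaged over 3 replicates. Same SeMeCo high-content imaging drug screen: Selleck FDA-approved drugs at 10 µM, 24 h in SM medium, 384-well plates, 3 replicates.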
# [2] = tested on: Saccharomyces cerevisiae BY4741 SeMeCo community; assay: z-score of subpopulation abundance vs DMSO median, subpopulation auxotrophic for M; higher = larger share of this subpopulation than in DMSO controls; conditions: 10 µM; 24 h; SM minimal medium; subpopulation (auxotrophy): M
# Summary of the method: (§1)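 Cells of a Saccharomyces cerevisiae BY4741 community, carrying four plasmids that each restored one auxotrophy and encoded a distinct fluorescent protein, were pre-grown overnight to OD600 1.0 and diluted to 0.3. A 70 µl volume was added to 384-well plates acoustically predosed with library drugs (10 µM final) and grown 24 h in minimal SM medium. After paraformaldehyde fixation, automated confocal microscopy was used, with single-auxotroph fluorescent strains for thresholds and autofluorescence correction. The abundance of each subpopulation was scored as a z-score against the vehicle-well median.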
# [3] = tested on: Saccharomyces cerevisiae BY4741 SeMeCo community; assay: z-score of subpopulation abundance vs DMSO median, subpopulation auxotrophic for L; higher = larger share of this subpopulation than in DMSO controls; conditions: 10 µM; 24 h; SM minimal medium; subpopulation (auxotrophy): L
# Summary of the method: as §1
# [4] = tested on: Saccharomyces cerevisiae BY4741 SeMeCo community; assay: z-score of subpopulation abundance vs DMSO median, subpopulation auxotrophic for H; higher = larger share of this subpopulation than in DMSO controls; conditions: 10 µM; 24 h; SM minimal medium; subpopulation (auxotrophy): H
# Summary of the method: as §1
# [5] = tested on: Saccharomyces cerevisiae BY4741 SeMeCo community; assay: z-score of subpopulation abundance vs DMSO median, subpopulation auxotrophic for LU; higher = larger share of this subpopulation than in DMSO controls; conditions: 10 µM; 24 h; SM minimal medium; subpopulation (auxotrophy): LU
# Summary of the method: as §1
# [6] = tested on: Saccharomyces cerevisiae BY4741 SeMeCo community; assay: z-score of subpopulation abundance vs DMSO median, subpopulation auxotrophic for LM; higher = larger share of this subpopulation than in DMSO controls; conditions: 10 µM; 24 h; SM minimal medium; subpopulation (auxotrophy): LM
# Summary of the method: as §1
# [7] = tested on: Saccharomyces cerevisiae BY4741 SeMeCo community; assay: z-score of subpopulation abundance vs DMSO median, subpopulation auxotrophic for HU; higher = larger share of this subpopulation than in DMSO controls; conditions: 10 µM; 24 h; SM minimal medium; subpopulation (auxotrophy): HU
# Summary of the method: as §1
# [8] = tested on: Saccharomyces cerevisiae BY4741 SeMeCo community; assay: z-score of subpopulation abundance vs DMSO median, subpopulation auxotrophic for UM; higher = larger share of this subpopulation than in DMSO controls; conditions: 10 µM; 24 h; SM minimal medium; subpopulation (auxotrophy): UM
# Summary of the method: as §1
# [9] = tested on: Saccharomyces cerevisiae BY4741 SeMeCo community; assay: z-score of subpopulation abundance vs DMSO median, subpopulation auxotrophic for HL; higher = larger share of this subpopulation than in DMSO controls; conditions: 10 µM; 24 h; SM minimal medium; subpopulation (auxotrophy): HL
# Summary of the method: as §1
# [10] = tested on: Saccharomyces cerevisiae BY4741 SeMeCo community; assay: z-score of subpopulation abundance vs DMSO median, subpopulation auxotrophic for LUM; higher = larger share of this subpopulation than in DMSO controls; conditions: 10 µM; 24 h; SM minimal medium; subpopulation (auxotrophy): LUM
# Summary of the method: as §1
# [11] = tested on: Saccharomyces cerevisiae BY4741 SeMeCo community; assay: z-score of subpopulation abundance vs DMSO median, subpopulation auxotrophic for HLUM; higher = larger share of this subpopulation than in DMSO controls; conditions: 10 µM; 24 h; SM minimal medium; subpopulation (auxotrophy): HLUM
# Summary of the method: as §1
# [12] = tested on: Saccharomyces cerevisiae BY4741 SeMeCo community; assay: z-score of prototroph abundance vs DMSO median; higher = larger share of this subpopulation than in DMSO controls; conditions: 10 µM; 24 h; SM minimal medium; subpopulation (auxotrophy): Prototroph
# Summary of the method: as §1
# [13] = tested on: Saccharomyces cerevisiae BY4741 SeMeCo community; assay: z-score of subpopulation abundance vs DMSO median, subpopulation auxotrophic for U; higher = larger share of this subpopulation than in DMSO controls; conditions: 10 µM; 24 h; SM minimal medium; subpopulation (auxotrophy): U
# Summary of the method: as §1
# [14] = tested on: Saccharomyces cerevisiae BY4741 SeMeCo community; assay: z-score of subpopulation abundance vs DMSO median, subpopulation auxotrophic for HM; higher = larger share of this subpopulation than in DMSO controls; conditions: 10 µM; 24 h; SM minimal medium; subpopulation (auxotrophy): HM
# Summary of the method: as §1
# [15] = tested on: Saccharomyces cerevisiae BY4741 SeMeCo community; assay: z-score of subpopulation abundance vs DMSO median, subpopulation auxotrophic for HLM; higher = larger share of this subpopulation than in DMSO controls; conditions: 10 µM; 24 h; SM minimal medium; subpopulation (auxotrophy): HLM
# Summary of the method: as §1
# [16] = tested on: Saccharomyces cerevisiae BY4741 SeMeCo community; assay: z-score of subpopulation abundance vs DMSO median, subpopulation auxotrophic for HUM; higher = larger share of this subpopulation than in DMSO controls; conditions: 10 µM; 24 h; SM minimal medium; subpopulation (auxotrophy): HUM
# Summary of the method: as §1
compound,measurement,setting,value
COc1ccc2cc(CCC(C)=O)ccc2c1 [Nabumetone],mean cell size,[1],12.5 ± 0.13
same,z-score of subpopulation abundance,[2],0.05
same,z-score of subpopulation abundance,[3],-1.25
same,z-score of subpopulation abundance,[4],-1.58
same,z-score of subpopulation abundance,[5],-0.78
same,z-score of subpopulation abundance,[6],-1.42
same,z-score of subpopulation abundance,[7],-0.64
same,z-score of subpopulation abundance,[8],-0.41
same,z-score of subpopulation abundance,[9],-1.5
same,z-score of subpopulation abundance,[10],-0.43
same,z-score of subpopulation abundance,[11],-1.51
NC(=O)c1cn(Cc2c(F)cccc2F)nn1 [Rufinamide],mean cell size,[1],12.2 ± 0.16
same,z-score of prototroph abundance,[12],-0.37
same,z-score of subpopulation abundance,[3],1.41
same,z-score of subpopulation abundance,[13],-0.6
same,z-score of subpopulation abundance,[4],0.5
same,z-score of subpopulation abundance,[5],0.45
same,z-score of subpopulation abundance,[6],0.7
same,z-score of subpopulation abundance,[14],0.75
same,z-score of subpopulation abundance,[7],-0.24
same,z-score of subpopulation abundance,[8],-0.01
same,z-score of subpopulation abundance,[9],0.55
same,z-score of subpopulation abundance,[15],0.38
same,z-score of subpopulation abundance,[16],0.45
same,z-score of subpopulation abundance,[10],0.43
same,z-score of subpopulation abundance,[11],0.29
Nc1nc2c(ncn2COC(CO)CO)c(=O)[nH]1 [Ganciclovir],mean cell size,[1],12.4 ± 0.16
same,z-score of subpopulation abundance,[3],0
same,z-score of subpopulation abundance,[13],0.17
same,z-score of subpopulation abundance,[4],-0.43
same,z-score of subpopulation abundance,[5],-0.06
same,z-score of subpopulation abundance,[6],-0.15
same,z-score of subpopulation abundance,[14],-0.15
same,z-score of subpopulation abundance,[7],-0.11
same,z-score of subpopulation abundance,[8],0.96
same,z-score of subpopulation abundance,[9],-0.27
same,z-score of subpopulation abundance,[15],-0.21
same,z-score of subpopulation abundance,[16],0.33
same,z-score of subpopulation abundance,[10],-0.04
same,z-score of subpopulation abundance,[11],-0.89
CCn1cc(C(=O)O)c(=O)c2cc(F)c(N3CCN(C)CC3)cc21 [Pefloxacin Mesylate Dihydrate],z-score of prototroph abundance,[12],-0.64
same,z-score of subpopulation abundance,[2],1.25
same,z-score of subpopulation abundance,[3],-0.36
same,z-score of subpopulation abundance,[4],0.39
same,z-score of subpopulation abundance,[5],-0.04
same,z-score of subpopulation abundance,[6],-0.32
same,z-score of subpopulation abundance,[14],0.71
same,z-score of subpopulation abundance,[7],0.28
same,z-score of subpopulation abundance,[8],0.05
same,z-score of subpopulation abundance,[9],0.3
same,z-score of subpopulation abundance,[16],-0.06
same,z-score of subpopulation abundance,[10],-0.46
same,z-score of subpopulation abundance,[11],-0.42
CN(CCN1CCC(OC(=O)Nc2ccccc2-c2ccccc2)CC1)C(=O)c1ccc(CN2CCC(C(N)=O)CC2)cc1 [Revefenacin],mean cell size,[1],12.17 ± 0.043
same,z-score of prototroph abundance,[12],-0.26
same,z-score of subpopulation abundance,[2],1.54
same,z-score of subpopulation abundance,[3],-0.42
same,z-score of subpopulation abundance,[4],-0.6
same,z-score of subpopulation abundance,[6],0.16
same,z-score of subpopulation abundance,[7],-0.27
same,z-score of subpopulation abundance,[8],0.92
same,z-score of subpopulation abundance,[9],-0.32
same,z-score of subpopulation abundance,[15],-0.49
same,z-score of subpopulation abundance,[10],0.17
CSc1nc2cc(Cl)c(Oc3cccc(Cl)c3Cl)cc2[nH]1 [Triclabendazole],mean cell size,[1],13.1 ± 0.54
same,z-score of prototroph abundance,[12],1.8
same,z-score of subpopulation abundance,[2],-9.19
same,z-score of subpopulation abundance,[3],-0.07
same,z-score of subpopulation abundance,[4],5.63
same,z-score of subpopulation abundance,[6],-2.65
same,z-score of subpopulation abundance,[8],-5.17
same,z-score of subpopulation abundance,[9],3.65
same,z-score of subpopulation abundance,[15],7.41
same,z-score of subpopulation abundance,[16],-1.46
same,z-score of subpopulation abundance,[10],1.09
same,z-score of subpopulation abundance,[11],4.69
O=C(CCCN1CC=C(n2c(=O)[nH]c3ccccc32)CC1)c1ccc(F)cc1 [Droperidol],mean cell size,[1],12.61 ± 0.072
same,z-score of prototroph abundance,[12],-0.55
same,z-score of subpopulation abundance,[3],0.41
same,z-score of subpopulation abundance,[13],0.1
same,z-score of subpopulation abundance,[4],-0.5
same,z-score of subpopulation abundance,[5],1.58
same,z-score of subpopulation abundance,[14],0.2
same,z-score of subpopulation abundance,[7],-0.11
same,z-score of subpopulation abundance,[8],0.62
same,z-score of subpopulation abundance,[9],0.21
same,z-score of subpopulation abundance,[15],0.63
same,z-score of subpopulation abundance,[16],-0.23
same,z-score of subpopulation abundance,[10],0.57
same,z-score of subpopulation abundance,[11],0.59
